Assay results taken from PubChem BioAssay.
Results filed as inconclusive are left out. The source made the active and inactive calls.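 The calls were made as follows, unless noted: active = differentiation response of at least 50%, scaled between solvent and reference control, from cells with both markers; inactive = the rest.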

Tests used:
[1] = yeast TOR pathway RPL19A-GFP modulators, primary screen, cell-based, S. cerevisiae, multiplex flow cytometry (AID 1862; in the data active = percent of DMSO control GFP below about 86%;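 also: lower values mimic rapamycin by blocking the RPL19A rise seen in DMSO cells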); settings: S. cerevisiae RPL19A-GFP strain, flow cytometry fluorescence, 3 h; at 10 µM; stronger effect = lower value
[2] = modulators of MEP2-GFP levels in yeast, primary screen, S. cerevisiae, multiplex flow cytometry (AID 1867;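 active = GFP response, as percent of the DMSO control, above the screen-wide mean plus 3 SD, about 139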;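 also: median GFP channel fluorescence of barcode-gated MEP2-GFP cells measured by flow cytometry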); settings: S. cerevisiae MEP2-GFP strain, 3 h, at 10 µM, stronger effect = higher value, 100% means same as DMSO wells
[3] = modulators of CIT2-GFP expression in yeast, primary screen, S. cerevisiae, GFP fusion, multiplex flow cytometry (AID 1870;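 active = percent response above a set limit, the screen-wide mean plus 3 SD, cut at about 130% in these data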;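 also: barcoded CIT2-GFP strain pooled with four other GFP strains with rapamycin as positive control; median GFP fluorescence per well over plate mean of DMSO wells so 100% = DMSO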); settings: 3 h, at 10 µM, stronger effect = higher value
[4] = modulators of LAP4-GFP expression in yeast, primary screen, S. cerevisiae, multiplex flow cytometry (AID 1873;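 active = GFP signal, as percent of the solvent control, above the screen mean plus 3 SD, about 149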); settings: 3 h, at 10 µM, stronger effect = higher value
[5] = modulators of AGP1-GFP expression in yeast TOR pathway, primary screen, cell-based, multiplex flow cytometry, S. cerevisiae (AID 1887;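 active = GFP signal above the screen-wide mean plus 3 SD, that is over about 124.5% of the solvent control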;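 also: AGP1-GFP fusion strain of S. cerevisiae within a five-strain barcoded multiplex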); settings: 3 h, at 10 µM, stronger effect = higher value
[6] = inhibitors of CD8+ T cell-vesicle binding, pilot screen, LFA-1/ICAM-1 modulator project, MLPCN validation set, flow cytometry (AID 2523;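 active = response below a set limit, under 55% cells CD8-positive and vesicle-bound, and CD8 cells' 90th-percentile brightness under 279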;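 as to vesicle binding response: mean PE anti-B7-1 fluorescence of CD8+ cells relative to row control; 100% = QL9-loaded vesicles with DMSO vehicle in the same plate row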); settings: 2C mouse CD8+ T cells, at 7 µM, stronger effect = lower value; double positive events: measured here: CD8+/vesicle+ event percentage
[7] = biological target: Integrin beta-1 (Homo sapiens) + Integrin alpha-4 (Homo sapiens) (UniProt P13612+P05556); experiment: inhibition of HUTS-21 binding to VLA-4, pilot screen, VLA-4 allosteric modulator project, U937 cells, HUTS-21 mAb, flow cytometry, validation set (AID 2674;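 active = inhibition above 50%, about 3 SD of the validation set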;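 also: antibody binding induced by the VLA-4 ligand LDV present at three times its Kd; 0% = LDV ligand with antibody and no compound and 100% = antibody without LDV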); settings: HUTS-21 LIBS mAb binding, at 6.7 µM, stronger effect = higher value, binding induced by LDV ligand
Chain of Integrin beta-1 (Homo sapiens) + Integrin alpha-4 (Homo sapiens) (P05556 whole entry, looked up): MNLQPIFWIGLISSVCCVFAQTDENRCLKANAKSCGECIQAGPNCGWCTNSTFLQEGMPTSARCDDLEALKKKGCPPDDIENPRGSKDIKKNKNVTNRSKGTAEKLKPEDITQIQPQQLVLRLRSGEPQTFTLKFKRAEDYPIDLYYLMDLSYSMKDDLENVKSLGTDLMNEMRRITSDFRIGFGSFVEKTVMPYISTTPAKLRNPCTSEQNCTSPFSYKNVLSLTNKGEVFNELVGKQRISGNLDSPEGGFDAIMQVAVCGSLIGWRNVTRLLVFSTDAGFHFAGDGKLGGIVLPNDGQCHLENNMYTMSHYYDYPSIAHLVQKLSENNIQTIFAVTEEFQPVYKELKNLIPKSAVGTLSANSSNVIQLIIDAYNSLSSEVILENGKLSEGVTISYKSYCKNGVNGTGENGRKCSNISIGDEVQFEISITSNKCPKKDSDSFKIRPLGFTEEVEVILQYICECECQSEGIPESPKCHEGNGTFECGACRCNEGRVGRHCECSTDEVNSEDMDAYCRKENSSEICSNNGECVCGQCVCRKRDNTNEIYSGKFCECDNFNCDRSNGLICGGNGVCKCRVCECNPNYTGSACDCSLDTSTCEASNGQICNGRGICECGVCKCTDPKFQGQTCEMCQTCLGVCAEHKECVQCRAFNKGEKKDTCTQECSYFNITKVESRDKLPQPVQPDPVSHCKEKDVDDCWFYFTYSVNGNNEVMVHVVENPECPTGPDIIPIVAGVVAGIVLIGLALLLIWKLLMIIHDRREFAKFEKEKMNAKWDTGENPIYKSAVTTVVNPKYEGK
Chain of Integrin beta-1 (Homo sapiens) + Integrin alpha-4 (Homo sapiens) (P13612 whole entry, looked up): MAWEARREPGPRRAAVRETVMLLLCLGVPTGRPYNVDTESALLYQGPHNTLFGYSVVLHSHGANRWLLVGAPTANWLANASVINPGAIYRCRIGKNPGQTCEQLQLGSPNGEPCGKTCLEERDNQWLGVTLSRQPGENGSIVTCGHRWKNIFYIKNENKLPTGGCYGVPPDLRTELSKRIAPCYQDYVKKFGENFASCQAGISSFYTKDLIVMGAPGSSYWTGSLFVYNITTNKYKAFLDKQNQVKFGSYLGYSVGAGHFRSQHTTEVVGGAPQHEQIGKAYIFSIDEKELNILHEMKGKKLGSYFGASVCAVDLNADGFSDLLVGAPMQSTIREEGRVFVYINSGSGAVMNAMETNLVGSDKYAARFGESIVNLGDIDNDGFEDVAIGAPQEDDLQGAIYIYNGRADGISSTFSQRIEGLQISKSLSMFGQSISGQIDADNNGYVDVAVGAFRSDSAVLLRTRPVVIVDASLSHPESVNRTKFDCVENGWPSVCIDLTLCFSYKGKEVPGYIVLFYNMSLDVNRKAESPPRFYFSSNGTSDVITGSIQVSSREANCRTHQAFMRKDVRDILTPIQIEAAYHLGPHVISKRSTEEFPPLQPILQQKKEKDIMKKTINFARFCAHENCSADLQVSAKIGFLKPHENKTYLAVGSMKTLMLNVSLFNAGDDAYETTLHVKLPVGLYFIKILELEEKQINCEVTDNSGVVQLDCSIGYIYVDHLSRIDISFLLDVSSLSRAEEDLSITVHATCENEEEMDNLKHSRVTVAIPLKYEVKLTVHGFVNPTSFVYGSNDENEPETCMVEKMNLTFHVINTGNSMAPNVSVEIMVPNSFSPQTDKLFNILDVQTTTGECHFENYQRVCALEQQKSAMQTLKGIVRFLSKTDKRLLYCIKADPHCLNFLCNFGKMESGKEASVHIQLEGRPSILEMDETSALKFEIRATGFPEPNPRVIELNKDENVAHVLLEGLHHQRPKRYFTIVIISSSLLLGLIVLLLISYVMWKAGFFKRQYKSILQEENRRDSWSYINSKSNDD

[8] = superoxide lowering in aged yeast cells, pilot screen, validation compound set (AID 2706;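 active = superoxide response below 65% of plate, a cut near 3 SD across the whole screen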;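 also: yeast exposed to compound for one week at 30 degrees C before staining; 100% = mean of all compound wells on the same plate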); settings: S. cerevisiae aging, superoxide DHE fluorescence; at 10 µM; stronger effect = lower value
[9] = biological target: Beta-adrenergic receptor kinase 1 (Homo sapiens) (UniProt P25098); experiment: GRK2 binders displacing RNA aptamer, biochemical, validation, human GRK2, bead flow cytometry (AID 488806;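 active = aptamer binding inhibition above 30%, about 3 SD of noise from non-fluorescent compounds; inactive = inhibition at or below 30%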); settings: bead-bound GRK2, FAM-aptamer displacement, at 10 µM, stronger effect = higher value
Chain of Beta-adrenergic receptor kinase 1 (Homo sapiens) (P25098 whole entry, looked up): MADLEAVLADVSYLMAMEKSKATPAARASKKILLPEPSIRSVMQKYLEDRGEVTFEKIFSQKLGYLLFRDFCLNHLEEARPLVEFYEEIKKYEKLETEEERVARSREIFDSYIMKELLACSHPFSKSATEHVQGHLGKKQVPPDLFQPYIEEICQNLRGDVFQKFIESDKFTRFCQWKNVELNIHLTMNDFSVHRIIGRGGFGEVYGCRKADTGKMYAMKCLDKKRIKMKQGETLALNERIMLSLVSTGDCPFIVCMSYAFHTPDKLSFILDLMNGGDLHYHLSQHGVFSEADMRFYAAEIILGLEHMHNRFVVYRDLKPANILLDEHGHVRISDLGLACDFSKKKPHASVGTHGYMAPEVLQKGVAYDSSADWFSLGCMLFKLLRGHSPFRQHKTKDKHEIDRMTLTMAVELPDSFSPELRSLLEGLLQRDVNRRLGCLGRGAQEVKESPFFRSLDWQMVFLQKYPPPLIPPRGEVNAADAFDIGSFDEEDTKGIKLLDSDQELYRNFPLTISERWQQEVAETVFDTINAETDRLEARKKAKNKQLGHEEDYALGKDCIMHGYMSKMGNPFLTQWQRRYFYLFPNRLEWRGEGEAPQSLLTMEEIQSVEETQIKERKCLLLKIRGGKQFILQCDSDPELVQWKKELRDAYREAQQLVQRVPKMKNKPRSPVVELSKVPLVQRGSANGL

[10] = biological target: Beta-2 adrenergic receptor (Homo sapiens) (UniProt P07550); experiment: beta2AR agonists driving receptor internalization, pilot screen, cell-based, FAP fluorogen, flow cytometry, validation set (AID 504459;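 active = percent response above 42, roughly 3 SD of non-fluorescent test compounds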;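 also: agonist-driven loss of surface beta2AR via internalization measured by FAP dye flow cytometry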); settings: Am2.2-beta2AR cells, FAP surface receptor flow cytometry; at 10 µM; stronger effect = higher value
Chain of Beta-2 adrenergic receptor (Homo sapiens) (P07550 whole entry, looked up): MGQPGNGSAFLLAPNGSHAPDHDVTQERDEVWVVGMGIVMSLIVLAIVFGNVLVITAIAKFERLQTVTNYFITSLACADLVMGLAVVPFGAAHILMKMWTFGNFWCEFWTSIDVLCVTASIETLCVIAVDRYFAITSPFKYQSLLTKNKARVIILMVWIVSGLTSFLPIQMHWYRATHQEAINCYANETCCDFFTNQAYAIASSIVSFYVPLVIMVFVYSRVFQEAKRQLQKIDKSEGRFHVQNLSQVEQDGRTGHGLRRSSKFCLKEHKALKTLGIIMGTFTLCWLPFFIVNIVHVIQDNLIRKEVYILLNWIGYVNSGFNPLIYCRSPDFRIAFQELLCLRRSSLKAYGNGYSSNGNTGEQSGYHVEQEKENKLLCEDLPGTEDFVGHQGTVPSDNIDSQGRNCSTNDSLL

[11] = biological target: AP-2 complex subunit beta (Homo sapiens) (UniProt P63010); experiment: inhibitors of arrestin peptide binding to AP2, pilot screen, biochemical, validation set, GST-AP2 beads, flow cytometry (AID 504541;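 active = inhibition above 54%, about 3 SD of non-fluorescent compounds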;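 also: AP2 carries R879A mutation and is captured from E. coli lysate; bead-bound FITC arrestin peptide fluorescence measuring arrestin peptide binding to AP2; 0% = DMSO wells and 100% = excess unlabeled arrestin peptide control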); settings: FITC arrestin peptide, at 10 µM, stronger effect = higher value, AP2 beta2 appendage fragment, R879A mutant
Chain of AP-2 complex subunit beta (Homo sapiens) (P63010 whole entry, looked up, the tested form may be a part, one chain of several): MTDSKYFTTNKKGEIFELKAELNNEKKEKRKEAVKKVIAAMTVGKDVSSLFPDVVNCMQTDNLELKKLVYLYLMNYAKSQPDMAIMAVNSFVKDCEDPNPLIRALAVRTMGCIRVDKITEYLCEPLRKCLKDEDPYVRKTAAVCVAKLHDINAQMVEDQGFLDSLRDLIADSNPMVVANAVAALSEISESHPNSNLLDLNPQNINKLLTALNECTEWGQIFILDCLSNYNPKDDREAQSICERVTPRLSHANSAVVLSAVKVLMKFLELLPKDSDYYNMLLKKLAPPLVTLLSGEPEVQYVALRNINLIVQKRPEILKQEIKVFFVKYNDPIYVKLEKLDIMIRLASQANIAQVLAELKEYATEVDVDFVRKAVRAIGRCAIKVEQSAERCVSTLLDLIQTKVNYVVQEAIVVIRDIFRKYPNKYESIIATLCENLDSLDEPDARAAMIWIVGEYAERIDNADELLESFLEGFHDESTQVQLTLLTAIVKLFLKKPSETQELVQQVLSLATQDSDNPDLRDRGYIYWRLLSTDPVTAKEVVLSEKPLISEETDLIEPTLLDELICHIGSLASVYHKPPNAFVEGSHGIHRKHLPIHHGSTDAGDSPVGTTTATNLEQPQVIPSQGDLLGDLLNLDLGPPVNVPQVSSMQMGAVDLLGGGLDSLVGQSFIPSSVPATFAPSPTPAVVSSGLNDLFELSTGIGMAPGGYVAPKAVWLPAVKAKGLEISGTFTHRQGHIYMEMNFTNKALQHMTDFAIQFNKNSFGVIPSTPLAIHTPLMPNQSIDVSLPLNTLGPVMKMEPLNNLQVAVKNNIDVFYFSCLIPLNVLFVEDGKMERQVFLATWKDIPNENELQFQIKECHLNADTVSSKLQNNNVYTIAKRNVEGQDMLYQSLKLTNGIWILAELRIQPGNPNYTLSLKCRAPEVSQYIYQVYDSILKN

[12] = yeast V-ATPase proton transport modulators, S. cerevisiae, pHLuorin, HTS validation (AID 504600; in the data active = response above about 15%;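 also: plate controls were DMSO for no effect and reference compound for full effect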); settings: S. cerevisiae pHLuorin cytosolic pH, at 10 µM, stronger effect = higher value
[13] = tested on: anti-desmoglein-3 scFv antibody binding to human DSG3; experiment: inhibitors of anti-DSG3 scFv binding to DSG3, pilot screen, biochemical, validation compound set, bead-based, flow cytometry (AID 588368;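 active = binding below the plate cutoff, the plate median minus 3 SD, with a reading above zero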;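 also: signal is the median channel fluorescence of bead-bound GFP antibody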); settings: Protein G beads, DSG3-Fc, scFv-GFP binding, at 10 µM, stronger effect = lower value
[14] = inhibitors of fungal efflux pumps CDR1, CDR2, MDR1, pilot screen, validation compound set, multiplex, phenotypic (AID 588506;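 active = efflux inhibition above 0.42, the validation set average plus 4 SD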;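 also: Nile Red retained in cells so higher fluorescence means more efflux inhibition; 0 = negative control wells and 1 = enniatin B 25 µM full block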); settings: S. cerevisiae pump-expressing triplex, Nile Red efflux flow cytometry; at 10 µM; stronger effect = higher value; the pumps come from Candida albicans
[15] = biological target: ATP-binding cassette sub-family B member 6 (Homo sapiens) (UniProt Q9NP58); experiment: ABCB6 transporter inhibitors, pilot screen, K562-ABCB6 cells, flow cytometry, validation set (AID 588550;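 active = inhibition above the screen-wide mean plus 3 SD, about 51%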;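 also: 0% = DMSO wells and 100% = benzethonium chloride 70 µM positive control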); settings: K562-ABCB6 porphyrin accumulation, 1 h, at 10 µM, stronger effect = higher value
Chain of ATP-binding cassette sub-family B member 6 (Homo sapiens) (Q9NP58 whole entry, looked up): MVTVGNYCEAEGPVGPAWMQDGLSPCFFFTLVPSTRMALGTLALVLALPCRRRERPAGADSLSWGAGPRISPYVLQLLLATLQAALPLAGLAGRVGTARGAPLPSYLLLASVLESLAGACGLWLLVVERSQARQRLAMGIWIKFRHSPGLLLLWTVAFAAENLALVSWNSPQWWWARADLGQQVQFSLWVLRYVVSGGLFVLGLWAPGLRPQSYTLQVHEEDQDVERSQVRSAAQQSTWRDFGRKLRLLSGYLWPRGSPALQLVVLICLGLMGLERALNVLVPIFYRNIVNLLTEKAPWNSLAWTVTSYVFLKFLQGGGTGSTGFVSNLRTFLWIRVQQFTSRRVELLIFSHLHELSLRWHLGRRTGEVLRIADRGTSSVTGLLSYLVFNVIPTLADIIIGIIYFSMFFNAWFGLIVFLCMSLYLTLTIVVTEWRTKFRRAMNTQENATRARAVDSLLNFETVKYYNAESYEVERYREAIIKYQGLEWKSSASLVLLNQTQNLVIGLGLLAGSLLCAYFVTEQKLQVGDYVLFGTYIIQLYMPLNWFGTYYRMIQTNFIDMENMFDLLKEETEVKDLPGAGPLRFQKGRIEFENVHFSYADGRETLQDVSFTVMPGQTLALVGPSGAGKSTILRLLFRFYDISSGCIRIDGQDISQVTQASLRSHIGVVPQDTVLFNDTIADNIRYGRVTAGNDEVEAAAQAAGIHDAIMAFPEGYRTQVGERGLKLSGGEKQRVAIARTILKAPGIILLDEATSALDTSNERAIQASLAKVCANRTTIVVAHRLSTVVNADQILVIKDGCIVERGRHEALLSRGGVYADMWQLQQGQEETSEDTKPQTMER

[16] = promoters of myeloid differentiation in arrested cells, primary screen, cell-based, GFP/MAC1 double positive, flow cytometry, validation set (AID 588685); settings: ER-HoxA9 marrow cells, stronger effect = higher value, normalized: vehicle 0, fulvestrant 100;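 also: compound exposure lasts four days before antibody staining and flow analysis; 0% = DMSO wells and 100% = 5 µM fulvestrant positive control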

CN1CCc2c(n(CC(O)CN(CCO)CCO)c3ccccc23)C1=O (stereo not drawn)
52.3%: double positive events [6]
active: GFP response vs DMSO [2] 143%
inactive: percent of DMSO control GFP [1] 92.6% | percent response of DMSO control [3] 97.9% | GFP response vs DMSO [4] 82% | GFP response, % of DMSO [5] 99.6% | vesicle binding response [6] 195% | inhibition [7] -9.06% | superoxide response (% of plate) [8] 100% | aptamer binding inhibition [9] 0% | response [10] -17.4% | inhibition [11] 13.6% | response [12] -1.82% | binding (% of control) [13] 104% | efflux inhibition (fraction of control) [14] 0.09 | inhibition [15] 8% | differentiation response [16] -9.83%

C[C@]12CC[C@@H]3c4ccc(O)cc4[C@@H](O)C[C@H]3[C@@H]1CC[C@@H]2O
59.1%: double positive events [6]
inactive: percent of DMSO control GFP [1] 103% | GFP response vs DMSO [2] 101% | percent response of DMSO control [3] 108% | GFP response vs DMSO [4] 98% | GFP response, % of DMSO [5] 104% | vesicle binding response [6] 53.4% | inhibition [7] 5.61% | superoxide response (% of plate) [8] 106% | aptamer binding inhibition [9] 26% | response [10] -0.21% | inhibition [11] -3.62% | response [12] -0.11% | binding (% of control) [13] 102% | efflux inhibition (fraction of control) [14] -0.29 | inhibition [15] 11% | differentiation response [16] -3.11%

CCN1CCN(C(=S)c2ccc(OC)cc2)CC1
inactive: percent of DMSO control GFP [1] 101% | GFP response vs DMSO [2] 99.6% | percent response of DMSO control [3] 109% | GFP response vs DMSO [4] 76% | GFP response, % of DMSO [5] 92.6% | vesicle binding response [6] 183% | inhibition [7] -4.52% | superoxide response (% of plate) [8] 106% | aptamer binding inhibition [9] 2% | response [10] 11.6% | inhibition [11] -10.4% | binding (% of control) [13] 101% | efflux inhibition (fraction of control) [14] -0.21 | inhibition [15] 9% | differentiation response [16] -20%
62.5%: double positive events [6]
active: response [12] 19.2%

Cc1cccc(Nc2ccccc2C(=O)O)c1C
inactive: percent of DMSO control GFP [1] 99.5% | GFP response vs DMSO [2] 102% | percent response of DMSO control [3] 86.7% | GFP response vs DMSO [4] 114% | GFP response, % of DMSO [5] 102% | vesicle binding response [6] 236% | inhibition [7] 4.84% | superoxide response (% of plate) [8] 87.1% | aptamer binding inhibition [9] -1% | response [10] -5.24% | inhibition [11] -8.96% | response [12] -29.3% | binding (% of control) [13] 101% | efflux inhibition (fraction of control) [14] 0.08 | inhibition [15] 5% | differentiation response [16] -12.9%
65.8%: double positive events [6]

Cc1ccc2[nH]c3c(=O)n(CCc4cnc[nH]4)cnc3c2c1
65.2%: double positive events [6]
inactive: percent of DMSO control GFP [1] 96.4% | GFP response vs DMSO [2] 99.7% | percent response of DMSO control [3] 105% | GFP response vs DMSO [4] 97% | GFP response, % of DMSO [5] 103% | vesicle binding response [6] 172% | inhibition [7] -17.2% | superoxide response (% of plate) [8] 93.1% | aptamer binding inhibition [9] 0% | response [10] -13.6% | inhibition [11] -15.4% | response [12] 1.97% | binding (% of control) [13] 103% | efflux inhibition (fraction of control) [14] -0.58 | inhibition [15] 10% | differentiation response [16] -14.8%

CN(C)CCC(c1ccccc1)c1ccccn1 (stereo not drawn)
inactive: percent of DMSO control GFP [1] 97.2% | GFP response vs DMSO [2] 130% | percent response of DMSO control [3] 97.9% | GFP response vs DMSO [4] 83.6% | GFP response, % of DMSO [5] 86.1% | vesicle binding response [6] 139% | inhibition [7] 14.2% | superoxide response (% of plate) [8] 93.1% | aptamer binding inhibition [9] 3% | response [10] -2.11% | inhibition [11] -9.57% | response [12] -0.43% | binding (% of control) [13] 97.8% | efflux inhibition (fraction of control) [14] -0.35 | inhibition [15] 12% | differentiation response [16] 8.19%
64.9%: double positive events [6]

Cc1cc(NS(=O)(=O)c2ccc(N)cc2)no1
63.3%: double positive events [6]
inactive: percent of DMSO control GFP [1] 103% | GFP response vs DMSO [2] 98.7% | percent response of DMSO control [3] 107% | GFP response vs DMSO [4] 102% | GFP response, % of DMSO [5] 113% | vesicle binding response [6] 121% | inhibition [7] 15% | superoxide response (% of plate) [8] 99.6% | aptamer binding inhibition [9] -1% | response [10] 5.64% | inhibition [11] -2.38% | response [12] -1.68% | binding (% of control) [13] 99.2% | efflux inhibition (fraction of control) [14] -0.16 | inhibition [15] 4% | differentiation response [16] -11.9%

CCCNC(C)C(=O)Nc1ccccc1C (stereo not drawn)
60.4%: double positive events [6]
inactive: percent of DMSO control GFP [1] 100% | GFP response vs DMSO [2] 101% | percent response of DMSO control [3] 101% | GFP response vs DMSO [4] 92.6% | GFP response, % of DMSO [5] 103% | vesicle binding response [6] 130% | inhibition [7] -15.8% | superoxide response (% of plate) [8] 96.4% | aptamer binding inhibition [9] 2% | response [10] 2.61% | inhibition [11] -0.33% | response [12] 4.59% | binding (% of control) [13] 102% | efflux inhibition (fraction of control) [14] -0.16 | inhibition [15] -3% | differentiation response [16] -7.5%

O=C(Nc1nc2ccccc2s1)c1ccc(F)cc1
59.5%: double positive events [6]
inactive: percent of DMSO control GFP [1] 100% | GFP response vs DMSO [2] 106% | percent response of DMSO control [3] 102% | GFP response vs DMSO [4] 109% | GFP response, % of DMSO [5] 105% | vesicle binding response [6] 297% | inhibition [7] -4.52% | superoxide response (% of plate) [8] 103% | aptamer binding inhibition [9] 3% | response [10] -12.7% | inhibition [11] -2.74% | response [12] 4.11% | binding (% of control) [13] 101% | efflux inhibition (fraction of control) [14] -0.13 | inhibition [15] 9% | differentiation response [16] -4%
